# Assay results taken from PubChem BioAssay.
# Values joined by “and” are separate entries in the source; they are usually repeats but may differ in a detail not shown here. Equal entries are not always repeated. Inconclusive results are not listed. Active and inactive are the calls of the source. Unless noted, how the calls were made is not given here.
# Assays:
# [1] = liver-stage malaria parasite growth inhibition, primary screen, cell-based, HepG2, luciferase luminescence, HepG2 viability (AID 624349; in the data active means parasite load remaining mostly below about 12%, no sharp cut-off; inactive means mostly above about 10%;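 further: 100% = mean of DMSO negative control wells on the same plate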); conditions: P. berghei liver stage in HepG2, luciferase luminescence, concentration not given here; parasite load remaining: stronger effect = lower value; viability: measured here: HepG2 viability without parasites
# [2] = kinase inhibitors against Plasmodium liver-stage infection, cell-based, known kinase inhibitor set, luminescence, hepatoma host viability (AID 624392); conditions: Plasmodium liver stage in hepatoma cells, luciferase luminescence, concentration not given here; liver cell % of control: measured here: host liver cell viability; parasite % of control: stronger effect = lower value;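 further: infected cells incubated roughly two days before readout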
# [3] = modulators of glucocorticoid suppression of NF-kB, cell-based, luciferase, IL-1B stimulus, dexamethasone (AID 624486); conditions: NF-kB luciferase reporter, IL-1B + dexamethasone, luminescence; percent of negative control (+Dex): actives lie on both sides, concentration not given here; z-score: measured here: IL-1B alone, no Dex;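 on percent of negative control (+Dex): 100% = mean signal of vehicle control wells on the plate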
# [4] = kinase inhibitors altering Pseudomonas killing of worms, whole organism (AID 651566);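 further: tested at 14 µM; sign flipped so higher z means a lower ratio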; conditions: C. elegans killed by P. aeruginosa, survival ratio
# [5] = activators of macrophage pro-inflammatory response, cell-based, murine, luminescence (AID 652131); conditions: murine macrophage pro-inflammatory reporter, stronger effect = higher value
# [6] = biological target: Cellular tumor antigen p53 (Homo sapiens) (UniProt P04637); experiment: kinase inhibitors altering GFP-p53 stability in HPV16-positive cells, imaging, known kinase inhibitor set, EGFP/DsRed ratio (AID 1053116); conditions: stronger effect = higher value; EGFP object count: measured here: GFP-p53 positive objects count;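 further: cells exposed to compounds for 24 h at 37 °C before reading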
# [7] = IRF3 reporter activation in THP-1 macrophages, cell-based, PMA-stimulated THP-1, luminescence (AID 1053176); conditions: PMA-differentiated THP-1, IRF3 reporter luminescence; stronger effect = higher value
# [8] = viability loss in pontine glioma line – cell-based, SU-DIPG-XXV, MIPE5.0, CellTiter-Glo, qHTS, dose response (AID 1347065; cut-off not given, nearly all actives have AC50 up to about 26 µM;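 further: cells exposed to compound for 48 hours before ATP readout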); conditions: CellTiter-Glo ATP luminescence
# [9] = JHH-DIPG-1 glioma cell viability, MIPE5.0 library, CellTiter-Glo luminescence, qHTS (AID 1347067; cut-off not given, nearly all actives have AC50 up to about 26 µM;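 further: cells exposed to compound for 48 hours before readout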); conditions: JHH-DIPG-1 glioma viability, CellTiter-Glo ATP luminescence
# [10] = SU-DIPG-XXV glioma cell viability, MIPE5.0 library, qHTS (AID 1347068; cut-off not given, nearly all actives have IC50 up to about 30 µM)
# [11] = sensitizers of A549 cells to miR-34 induction, primary screen, imaging, A549 dox-inducible miR-34, nuclei and caspase counts (AID 1347080;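 active means compounds whose cell count with miR-34 switched on is under 0.7 times the count with it off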); conditions: A549 miR-34 inducible, Hoechst nuclei count, 48 h
# [12] = survival rescue of mitochondrial mutant cells in low glucose, primary screen, MELAS cybrids, Rieske KO mouse fibroblasts, CellTiter-Glo (AID 1508586;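 active means mean z-score across replicates of 1.96 or higher in either the MELAS or the Rieske mutant cell line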;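 further: z relative to plate mean and SD of compound and empty wells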)
# [13] = growth inhibition of DIPG glioma cells, dose response, cell-based, SU-DIPG-XIII, MIPE4.0, CellTiter-Glo, qHTS (AID 1347061; cut-off not given, nearly all actives have AC50 up to about 37 µM;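 further: cells exposed to compound for 48 hours before readout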); conditions: SU-DIPG-XIII viability, CellTiter-Glo ATP luminescence
# [14] = growth inhibition of DIPG glioma cells, dose response, cell-based, JHH-DIPG-1, MIPE4.0, CellTiter-Glo, qHTS (AID 1347062; cut-off not given, nearly all actives have AC50 up to about 27 µM); conditions: JHH-DIPG-1 viability, CellTiter-Glo ATP luminescence
# [15] = SU-DIPG-VI glioma cell viability, MIPE4.0 library, CellTiter-Glo luminescence, qHTS (AID 1347066; cut-off not given, nearly all actives have AC50 up to about 30 µM;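 further: cells exposed to compound for 48 hours before readout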); conditions: CellTiter-Glo ATP luminescence
# [16] = growth inhibition of DIPG glioma cells, dose response, cell-based, SU-DIPG-IV, MIPE4.0, CellTiter-Glo, qHTS (AID 1347063; cut-off not given, nearly all actives have AC50 up to about 30 µM;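 further: compound exposure lasted 48 hours before the viability readout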); conditions: SU-DIPG-IV viability, CellTiter-Glo ATP luminescence
# [17] = growth inhibition of DIPG glioma cells, dose response, cell-based, SU-DIPG-XVII, MIPE5.0, CellTiter-Glo, qHTS (AID 1347060; cut-off not given, nearly all actives have AC50 up to about 26 µM;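 further: cells exposed to compound for 48 hours before viability readout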); conditions: SU-DIPG-XVII viability, CellTiter-Glo ATP luminescence
# [18] = MELAS cybrid survival, CellTiter-Glo 48 h, stronger effect = higher value
# [19] = Rieske KO mouse fibroblast survival, CellTiter-Glo 72 h
# Chain of Cellular tumor antigen p53 (Homo sapiens) (P04637 whole entry, looked up): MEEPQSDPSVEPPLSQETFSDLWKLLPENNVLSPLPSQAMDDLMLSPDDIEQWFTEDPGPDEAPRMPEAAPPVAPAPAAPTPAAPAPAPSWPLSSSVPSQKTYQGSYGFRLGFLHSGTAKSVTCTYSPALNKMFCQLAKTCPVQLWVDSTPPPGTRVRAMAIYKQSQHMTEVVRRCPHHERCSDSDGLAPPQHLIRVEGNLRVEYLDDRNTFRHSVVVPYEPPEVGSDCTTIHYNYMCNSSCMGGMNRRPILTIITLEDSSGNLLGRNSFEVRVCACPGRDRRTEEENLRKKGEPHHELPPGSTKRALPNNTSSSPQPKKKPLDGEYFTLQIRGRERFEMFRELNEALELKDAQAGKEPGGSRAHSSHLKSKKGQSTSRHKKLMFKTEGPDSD
structure (smiles),measurement,setting,value
COc1ccc(COc2ccc(Cc3cnc(N)nc3N)cc2OC)cc1,parasite load remaining,[1],13.9% (inactive)
same,viability,[1],98.2%
same,liver cell % of control,[2],99.1%
same,parasite % of control,[2],45.5% (inactive)
same,percent of negative control (+Dex),[3],90% (inactive)
same,z-score,[3],-0.44
same,z-score,[4],-0.075 (inactive)
same,z-score,[5],1.35 (inactive)
same,EGFP object count,[6],4.5
same,EGFP/DsRed ratio,[6],0.0511 (inactive)
same,fraction signal,[7],-0.003 (inactive)
same,outcome,[8],inactive
same,outcome,[9],inactive
same,outcome,[10],inactive
same,fold change,"[11]; stronger effect = lower value, cell number ratio, induced over uninduced",0.931 (inactive)
same,fold change,[11]; measured here: relative caspase fold change +Dox/-Dox,0.609
same,cell count,"[11]; measured here: total cells with miR-34 induction, stronger effect = lower value",7300
same,cell count,[11]; measured here: total cells without miR-34 induction,7840
same,z-score,[12]; [18],-0.29 (inactive) and -0.397 (inactive)
same,z-score,[12]; [19],-0.126 and -1.03
COc1ccccc1Nc1ncc(-c2ccccc2)o1,liver cell % of control,[2],121%
same,parasite % of control,[2],132% (inactive)
same,percent of negative control (+Dex),[3],243% (active)
same,z-score,[3],9.37
same,z-score,[4],-1.29 (inactive)
same,z-score,[5],5.36 (inactive)
same,EGFP object count,[6],8.5
same,EGFP/DsRed ratio,[6],0.173 (inactive)
same,fraction signal,[7],0.001 (inactive)
same,z-score,[12]; [18],0.853 (inactive)
same,z-score,[12]; [19],-0.618
Cn1c(=O)c(Oc2ccc(F)cc2F)cc2cnc(NC3CCOCC3)nc21,percent of negative control (+Dex),[3],102% (inactive)
same,z-score,[3],-0.045
same,EGFP object count,[6],4
same,EGFP/DsRed ratio,[6],0.0482 (inactive)
same,fraction signal,[7],-0.007 (inactive)
same,outcome,[13],inactive
same,outcome,[14],inactive
same,outcome,[8],inactive
same,outcome,[15],inactive
same,outcome,[9],inactive
same,outcome,[10],inactive
Cc1ccc(O)cc1Nc1ccnc2cc(-c3ccccn3)ccc12,liver cell % of control,[2],100%
same,parasite % of control,[2],65.6% (inactive)
same,percent of negative control (+Dex),[3],89.5% (inactive)
same,z-score,[3],-0.24
same,z-score,[4],-1.05 (inactive)
same,z-score,[5],5.39 (inactive)
same,EGFP object count,[6],3.5
same,EGFP/DsRed ratio,[6],0.137 (inactive)
same,fraction signal,[7],0.014 (inactive)
same,z-score,[12]; [18],-0.612
same,z-score,[12]; [19],4.8
Cc1ccc(NC(=O)CC2CC2)cc1-c1ccc(C(=O)NCC2CC2)cc1,liver cell % of control,[2],75.5%
same,parasite % of control,[2],149% (inactive)
same,percent of negative control (+Dex),[3],98.5% (inactive)
same,z-score,[3],0.735
same,z-score,[4],-1.18 (inactive)
same,z-score,[5],0.093 (inactive)
same,EGFP object count,[6],6
same,EGFP/DsRed ratio,[6],0.154 (inactive)
same,fraction signal,[7],-0.006 (inactive)
same,z-score,[12]; [18],-0.893 (inactive)
same,z-score,[12]; [19],-0.555
COc1cc2ncn(-c3cc(OCc4ccccc4S(C)(=O)=O)c(C#N)s3)c2cc1OC,parasite load remaining,[1],28.4% (inactive)
same,viability,[1],80.2%
same,liver cell % of control,[2],84.7%
same,parasite % of control,[2],80.2% (inactive)
same,percent of negative control (+Dex),[3],72.5% (inactive)
same,z-score,[3],-0.135
same,z-score,[4],-0.355 (inactive)
same,z-score,[5],8.9 (active)
same,EGFP object count,[6],7.5
same,EGFP/DsRed ratio,[6],0.318 (inactive)
same,fraction signal,[7],0.0015 (inactive)
same,outcome,[13],inactive
same,outcome,[14],inactive
same,outcome,[16],inactive
same,outcome,[8],inactive
same,outcome,[15],inactive
same,outcome,[9],inactive
same,outcome,[10],inactive
same,z-score,[12]; [18],0.713 (inactive)
same,z-score,[12]; [19],-0.131
CCc1nccc2c1nc(-c1nonc1N)n2CC,liver cell % of control,[2],89.7%
same,parasite % of control,[2],130% (inactive)
same,percent of negative control (+Dex),[3],67% (inactive)
same,z-score,[3],-2.37
same,z-score,[4],-0.475 (inactive)
same,z-score,[5],-0.569 (inactive)
same,EGFP object count,[6],2.5
same,EGFP/DsRed ratio,[6],0.0232 (inactive)
same,fraction signal,[7],0.005 (inactive)
same,z-score,[12]; [18],0.0182 (inactive)
same,z-score,[12]; [19],-0.326
CC(C)c1ccc(Nc2nccc(-c3cnn4ncccc34)n2)cc1,liver cell % of control,[2],146%
same,parasite % of control,[2],13.9% (active)
same,percent of negative control (+Dex),[3],12.5% (active)
same,z-score,[3],-8.57
same,z-score,[4],0.07 (inactive)
same,z-score,[5],-1.83 (inactive)
same,EGFP object count,[6],3.5
same,EGFP/DsRed ratio,[6],0.181 (inactive)
same,fraction signal,[7],-0.005 (inactive)
same,z-score,[12]; [18],0.723 (inactive)
same,z-score,[12]; [19],-0.0455
COc1cc(C)c(NC(=O)CN(C)C)cc1Nc1nc(Nc2cccc(F)c2C(N)=O)c2cc[nH]c2n1,liver cell % of control,[2],63%
same,parasite % of control,[2],550% (inactive)
same,percent of negative control (+Dex),[3],93% (inactive)
same,z-score,[3],-0.195
same,z-score,[4],-0.165 (inactive)
same,z-score,[5],5.12 (inactive)
same,EGFP object count,[6],21
same,EGFP/DsRed ratio,[6],0.493 (inactive)
same,fraction signal,[7],-0.0105 (inactive)
same,z-score,[12]; [18],1.87 (inactive)
same,z-score,[12]; [19],-0.0279
COc1ccc(-c2oc3ncnc(N)c3c2-c2ccc(NC(=O)Nc3cc(C(F)(F)F)ccc3F)cc2)cc1,liver cell % of control,[2],50%
same,parasite % of control,[2],186% (inactive)
same,percent of negative control (+Dex),[3],93.5% (inactive)
same,z-score,[3],-2.24
same,z-score,[4],0.785 (inactive)
same,z-score,[5],-0.472 (inactive)
same,EGFP object count,[6],6
same,EGFP/DsRed ratio,[6],0.0596 (inactive)
same,fraction signal,[7],0.007 (inactive)
same,AC50,[17],3.72 µM (active)
same,AC50,[8],1.66 µM (active)
same,AC50,[9],9.34 µM (active)
same,z-score,[12]; [18],-1.1 (inactive)
same,z-score,[12]; [19],-0.0748
CCn1c(-c2nonc2N)nc2c(C#CC(C)(C)O)nc(OC[C@@H](N)c3ccccc3)cc21,liver cell % of control,[2],87.1%
same,parasite % of control,[2],48.7% (inactive)
same,percent of negative control (+Dex),[3],108% (inactive)
same,z-score,[3],3.72
same,z-score,[4],0.96 (inactive)
same,z-score,[5],-1.1 (inactive)
same,EGFP object count,[6],19.5
same,EGFP/DsRed ratio,[6],0.658 (inactive)
same,fraction signal,[7],-0.0095 (inactive)
same,z-score,[12]; [18],-0.774 (inactive)
same,z-score,[12]; [19],0.238
